From PubChem BioAssay (NCI)
Compounds without any hit were thinned out: in the full panel of roughly 79,000, 15% have a hit. Cut-off read from the data, not from the text of the source: active = growth inhibition above about 70%; inactive = the rest.

Tests used:
[1] = NCI Yeast Anticancer Drug Screen. Data for the rad50 strain (AID 155);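 note: 0% = growth of vehicle-only cultures of the same strain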; conditions: S. cerevisiae rad50 strain growth inhibition; at 50.0 µM; hits give high values
Outline: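 Genetically altered yeast (DNA repair pathway); compound treatment; growth inhibition vs vehicle ctrl.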

[2] = NCI Yeast Anticancer Drug Screen. Data for the mec2-1 strain (AID 157); conditions: S. cerevisiae mec2-1 strain, at 50.0 µM, hits give high values
Outline: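 Compounds were applied to mec2-1 yeast cells. Their growth was then compared with that of vehicle-treated cultures to give growth inhibition.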

[3] = NCI Yeast Anticancer Drug Screen. Data for the sgs1 mgt1 strain (AID 161);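 note: 0% = growth of cultures given vehicle only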; conditions: S. cerevisiae sgs1 mgt1 strain, at 50.0 µM, hits give high values
Outline: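 Growth of a repair-deficient yeast mutant was monitored after compound treatment and expressed as inhibition relative to vehicle-treated cultures.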

[4] = NCI Yeast Anticancer Drug Screen. Data for the cln2 rad14 strain (AID 165);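 note: 0% = growth equal to vehicle treated cultures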; conditions: S. cerevisiae cln2 rad14 strain, at 50.0 µM, hits give high values
Outline: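 Strain: cln2 rad14 yeast, altered in cell cycle control and DNA damage repair. Read-out: growth inhibition vs vehicle.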

[5] = NCI Yeast Anticancer Drug Screen. Data for the bub3 strain (AID 167); conditions: S. cerevisiae bub3 mutant strain, at 50.0 µM, hits give high values
Outline: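 Yeast carrying a defined mutation is treated with each compound, and growth is compared with that of vehicle-exposed cells to give inhibition.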

[6] = NCI Yeast Anticancer Drug Screen. Data for the mlh1 rad18 strain (AID 175); conditions: S. cerevisiae mlh1 rad18 strain growth inhibition; at 50.0 µM; hits give high values
Outline: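 A repair-deficient yeast strain is exposed to test compound, and growth is scored relative to vehicle-treated controls.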

Measured: growth inhibition

CN(C)CCCNc1ccc2ncn3c4ccc(O)cc4c(=O)c1c23
inactive: [1] -4.45% | [2] -3.9% | [3] -14.3% | [4] -15.3% | [5] 0.5% | [6] 7.9%

Cn1c(Cl)cc2nc3ccccc3n2c1=O
inactive: [1] 10.2% | [2] 19.7% | [3] -1% | [4] -11.3% | [5] 11.2% | [6] 5.4%

O=C(Nc1cccc([N+](=O)[O-])c1)C1C(=O)N(c2cccc([N+](=O)[O-])c2)C(=O)/C1=N/O (centres undefined)
inactive: [1] -16.8% | [2] -7.4% | [3] -24.8% | [4] -50.4% | [5] 0.1% | [6] -3.5%

Cc1ccc2c(c1)C(C)(C)CCC2
inactive: [1] -2.1% | [2] -18.4% | [3] -18.4% | [4] -59.6% | [5] -9.1% | [6] 4.95%

O=[N+]([O-])c1cccc2cnccc12
inactive: [1] -7.25% | [2] 22.4% | [3] 3.9% | [4] -21.1% | [5] 5.5% | [6] 17.6%

Cn1c(=O)c2c(ncn2CCNCC(O)c2cc(C(C)(C)C)c(O)c(C(C)(C)C)c2)n(C)c1=O (centres undefined)
inactive: [1] 31.2% | [2] 6.35% | [3] 19% | [4] 16.8% | [5] -3.2% | [6] 11.2%

S=C(S)NCNC(=S)S.[Zn+2]
inactive: [1] 1.65% | [2] 12.2% | [3] 26.1% | [4] -64.2% | [5] 28.2% | [6] 29.4%

O=C(O)C1SCCS1
inactive: [1] 15.4% | [2] 14.7% | [3] 19.1% | [4] 21.8% | [5] 22.1% | [6] 12.8%

C=C(c1ccccc1)N1N=NC2CCOC21 (centres undefined)
inactive: [1] -4.25% | [2] -10% | [3] 4.2% | [4] -20.6% | [5] -16.8% | [6] -8.65%

O=C(c1ccccc1)c1nc2ccc(Cl)cc2cc1C(Br)Br
inactive: [1] 17.9% | [2] -2.75% | [3] 25.1% | [4] 15.1% | [5] 28.8% | [6] 17.9%

O=C(NNc1ccccc1OCc1ccccc1)C(F)(F)F
inactive: [1] -0.25% | [2] -20.3% | [3] 0.35% | [4] 39.8% | [5] 27% | [6] 11.2%

NCCCn1[nH]c(=O)c2cccnc2c1=O
inactive: [1] -62.9% | [2] -19% | [3] -19% | [4] -74% | [5] -3.8% | [6] -16.3%

CC1=C(c2ccco2)C(c2ccco2)OC1=O (centres undefined)
inactive: [1] 8.45% | [2] 27.2% | [3] 15.9% | [4] -16.6% | [5] 18.3% | [6] -7.3%

N#Cc1cc2c(cc1C#N)SCCSCCCSCCS2
inactive: [1] 1.2% | [2] 5% | [3] 1.05% | [4] 22.4% | [5] 6% | [6] -24.8%

C/C=C(/C=O)[C@@H]1CC2c3c(c4ccccc4n3[C@@H](O)C1)CCN2C (some centres undefined)
inactive: [1] -5.45% | [2] -17.6% | [3] -4.4% | [4] -1.1% | [5] -33.2% | [6] -16.6%

CCOC(=O)c1nnsc1NC(=O)Nc1ccc(Cl)cc1
inactive: [1] -5.05% | [2] -21.2% | [3] -3.4% | [4] -6.55% | [5] -44.9% | [6] 10.6%

CCOC(=O)CCCNc1cc(OC)cc2cccnc12
inactive: [1] -7.4% | [2] -23.9% | [3] -2.6% | [4] -48.8% | [5] 19.8% | [6] -8.7%

Cc1cc(C(N)=O)c(C(N)=O)c(=O)[nH]1
inactive: [1] -13.1% | [2] 2% | [3] 0% | [4] -7.5% | [5] -14.2% | [6] 15.8%

O=c1[nH]nc(S(=O)(=O)N2CCCC2)c(=O)[nH]1
inactive: [1] -10.9% | [2] -9% | [3] -10.7% | [4] -2.85% | [5] -4.15% | [6] -13.2%
